Source: PubChem BioAssay (National Center for Advancing Translational Sciences (NCATS))
Compounds with a hit are over-represented: about 19% of the library has one in this group of screens.
IL1B secr inh – qHTS for Inhibitors of Inflammasome Signaling: IL-1-beta AlphaLISA Primary Screen; THP-1 LPS/ATP IL-1B secretion, AlphaLISA, 16 h; hits give low values; activity change, % at 57.5 µM; 4.7% of 360,000 active; AID 743279, 2014; in the data active = activity change below about -50%; inconclusive = mostly about -30% to -49%; note: % is set by controls: 0 for no effect and ±100 for the full control effect
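Secreted IL-1B measured by AlphaLISA bead assay after 16 h compound exposure of THP-1 cells; compounds (final up to 57.5 uM) added 1 h before LPS (250 ng/mL) and ATP (1.25 mM) stimulation; lower signal means less secretion.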
TDP1 inh – qHTS Assay for Inhibitors of Tyrosyl-DNA Phosphodiesterase (TDP1). AID 485290, 2010. Tyrosyl-DNA phosphodiesterase 1 (Homo sapiens), Q9NUW8. 0.28% of 350,000 active. Potency, µM (titrated, usually from 130 µM), for the others: at the highest dose activity change, negative = inhibition, most hits filed as inhibitors. recombinant TDP1, AlphaScreen DNA substrate cleavage; note: potency is the fitted concentration of half-maximal effect; % is set by controls: 0 for no effect and ±100 for the full control effect; nearly all actives have a fitted effect of over 40% in size
Target sequence (Q9NUW8 whole entry, looked up): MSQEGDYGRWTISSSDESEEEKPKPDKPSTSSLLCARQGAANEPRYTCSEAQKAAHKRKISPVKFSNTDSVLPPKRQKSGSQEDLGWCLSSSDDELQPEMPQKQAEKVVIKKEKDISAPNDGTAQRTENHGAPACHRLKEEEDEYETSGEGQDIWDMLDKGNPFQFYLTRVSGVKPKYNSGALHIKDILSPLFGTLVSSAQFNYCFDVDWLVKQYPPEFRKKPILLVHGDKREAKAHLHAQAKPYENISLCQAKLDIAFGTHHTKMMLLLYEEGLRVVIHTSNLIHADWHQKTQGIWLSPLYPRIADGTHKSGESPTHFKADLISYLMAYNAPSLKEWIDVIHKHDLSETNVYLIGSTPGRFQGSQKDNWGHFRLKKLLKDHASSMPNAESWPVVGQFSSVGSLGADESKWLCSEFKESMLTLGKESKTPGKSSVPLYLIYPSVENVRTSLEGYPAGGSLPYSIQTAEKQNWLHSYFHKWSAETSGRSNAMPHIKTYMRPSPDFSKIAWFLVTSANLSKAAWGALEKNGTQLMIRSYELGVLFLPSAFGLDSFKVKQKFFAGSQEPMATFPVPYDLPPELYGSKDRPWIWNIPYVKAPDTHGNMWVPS
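Recombinant human Tdp1 (E. coli-expressed, 1 nM final) preincubated with compounds 15 min at room temperature, then 5'-biotin/3'-phosphotyrosine-FITC DNA substrate (15 nM final) added for 5 min. AlphaScreen beads (10 ug/ml final) added 10 min; cleavage lowers signal.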
TGFb inhibitor – qHTS for Inhibitors of TGF-b | HepG2 CAGA-GFP TGF-b/SMAD3 reporter, GFP fluorescence, 18 h; TGF-beta stimulated, 500 pg/mL final | Potency, µM (doses to about 46.1 µM), inactives show at the highest dose activity, negative = inhibition, usual class: inhibitors | 1.2% of 410,000 active | AID 588855, 2011; note: potency is the fitted concentration of half-maximal effect; % is set by controls: 0 for no effect and ±100 for the full control effect; nearly all actives have a fitted effect of over 65% in size
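Inhibition was scored as loss of TGF-beta-induced (500 pg/mL final, 18 hours, 37 degrees C) GFP in HEPG2 cells carrying a CAGA-GFP reporter, in DMEM with 1% FBS. Well GFP was summed per cell; Activity was normalised to unstimulated and stimulated DMSO wells, then concentration-response fitting.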
HepG2 tox – qHTS for Inhibitors of TGF-b: Cytotox Counterscreen; HepG2 CAGA-GFP viability, ATP luminescence, 18 h; AID 588856, 2011; Potency, µM (doses to about 46.1 µM), for the others: top-dose activity change, negative = cytotoxicity, hits mostly cytotoxic; 0.76% of 410,000 active; note: potency is the fitted concentration of half-maximal effect
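CellTiter-Glo luminescence gave cytotoxicity after 18 hours at 37 degrees C. The cells were HepG2 CAGA-GFP in 1% FBS DMEM, stimulated with 500 pg/mL TGF-beta after compound addition. %Activity was normalised to no-cell wells (complete cell-killing) and DMSO (no toxicity), and curves were fitted and classified.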
TDP1 cell CPT – qHTS for Inhibitors of human tyrosyl-DNA phosphodiesterase 1 (TDP1): qHTS in cells in presence of CPT; chicken DT40 Tdp1-/-;hTDP1 cells + 20 nM CPT, ATP luminescence, 48 h; Potency, µM (doses to about 46.2 µM), inactives show top-dose activity change, negative = growth inhibition, most hits filed as inhibitors; 12% of 420,000 active; AID 686979, 2013; note: potency is the fitted concentration of half-maximal effect; % is set by controls: 0 for no effect and ±100 for the full control effect; nearly all actives have a fitted effect of over 55% in size
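Chicken DT40 Tdp1-/- cells stably complemented with human TDP1 were seeded at 400 cells/well in medium containing 20 nM camptothecin, exposed to pin-transferred compounds, and grown at 37 °C for at least 48 hr. Viability was read as ATP luminescence.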
DT40 TDP1 no CPT – qHTS for Inhibitors of human tyrosyl-DNA phosphodiesterase 1 (TDP1): qHTS in cells in absence of CPT. DT40 Tdp1-/- hTDP1 cells, no CPT, ATP luminescence, 48 h. Potency, µM (series often up to 46.2 µM), without a hit: at the top dose activity change, negative = growth inhibition, hits mostly inhibitors. 15% of 420,000 active. AID 686978, 2013; note: potency is the fitted concentration of half-maximal effect; % is set by controls: 0 for no effect and ±100 for the full control effect; nearly all actives have a fitted effect of over 55% in size
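Luminescent ATP content (CellTiter-Glo) served as the growth readout. Knockout chicken DT40 cells expressing human TDP1 were exposed to compounds without camptothecin for a minimum 48 hr at 37 °C.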
* marks the source's active call; other numbers are inactive results; ? = inconclusive; nt = not tested or not shown; [ ] = remark or other dose. Unless noted, calls come from the whole dose curve; as a rule, active = well fitted curve in the direction sought with a large enough effect; inconclusive = small, poorly fitted or top-dose-only effect, or another doubt; inactive = no such curve, though single readings can be large; an effect the other way counts as inactive or inconclusive.

SMILES	IL1B secr inh	TDP1 inh	TGFb inhibitor	HepG2 tox	TDP1 cell CPT	DT40 TDP1 no CPT
Cc1ccc(Nc2nnc(-c3ccc(C)c(S(=O)(=O)N4CCOCC4)c3)c3ccccc23)cc1	nt	0%[12.3 µM]	-9%	-10%	16µM*	10µM*
Cc1ccc(S(=O)(=O)N(C)c2ccc(OCC(=O)NCC3(N(C)C)CCCCC3)cc2)cc1	12	4%	-26%	-38%	?	?
CCCCN(Cc1ccco1)C(=O)c1cc2c(=O)[nH]c3ccc(C)cc3c2s1	67	2%	4%	-31%	?	?
COc1ccc(-n2nc(C(=O)NCC(=O)N(C)Cc3ccccc3)c3ccccc3c2=O)c(OC)c1	32	2%	16%	-3%	-6%	?
Cc1noc(C)c1-c1ccc2ncnc(NCC3CCCCN3C)c2c1 (configuration not stated)	nt	1%	10%	5%	nt	nt
Cc1cc(=O)n(Cc2ccccc2)c2ccccc12	16	nt	-13%	-33%	?	?
Cc1nnsc1S(=O)c1ccc(Br)cc1 (configuration not stated)	-8	nt	3%	4%	18µM*	?
CCOCCc1nn2c(=O)cc(COC(=O)COc3ccccc3Cl)nc2s1	nt	5%	10%	2%	-6%	0%
COc1cc([N+](=O)[O-])cc(/C=N/NC(=O)Cn2nc(C)cc2C)c1O	7	nt	2%	-17%	?	23µM*
CCCSc1nc2sc3c(c2c(=O)[nH]1)CCN(Cc1ccccc1)C3	38	5%	15%	-5%	?	21µM*
CNC(=O)CN1C(=O)CSc2ncccc21	4	3%	5%	2%	-2%	-19%
CCOC(=O)C1(CCCc2ccccc2)CCN(Cc2nccn2CC)CC1	-55*	nt	?	-25%	?	?
C(=C\c1nnc2c3ccccc3ncn12)/c1ccccc1	45	4%	-18%	-13%	5.2µM*	4.6µM*
Cc1ccccc1CNC(=O)c1sc2ncnc(N(C)C3CCCCC3)c2c1C	nt	-2%	2%	-3%	?	21µM*
C=CCC[C@@H](Cc1ccc(F)cc1)C(=O)OC[C@H]1CCCN1C(=O)[C@@H](CC=C)CC(=O)N[C@H](CO)Cc1ccccc1	-19	0%	?	-20%	?	?
CCCn1nnc(NC(=S)NC(=O)Cc2ccccc2)n1	90	6%	?	-56%	?	23µM*
Cc1ccc(CN2c3ccccc3-c3nc(SCC(=O)Nc4c(C)cc(C)cc4C)ncc3S2(=O)=O)cc1	nt	5%	-13%	0%	?	?
O=C(Nc1ccc(N2CCCC2)cc1)c1cccc(-c2cc3ccccc3oc2=O)c1	-23	-1%	?	4%	16µM*	23µM*
Cc1ccc(C(=O)N2CC(C)SC2=Nc2cccc(S(=O)(=O)N(C)C)c2)cc1 (configuration not stated)	13	-5%	27%	-2%	29µM*	?
COC(=O)[C@@]1(Cc2ccccc2)[C@H]2C(=O)N(Cc3ccccc3)C(=O)[C@H]2[C@H]2CN=C(SCc3ccc(C)cc3)N21	27	1%[56.1 µM]	?	-23%	?	?
Cc1ccc(S(=O)(=O)N2[C@@H](c3ccc(F)cc3)C(C(=O)O)=C[C@H]2CC2CCCC2)cc1	8	1%	-20%	-1%	9%	2%
C=CCn1c(SCC(=O)NCC(c2ccccc2)N(C)C)nnc1C1CCCCC1 (configuration not stated)	-3	0%	24%	1%	0%	-25%
CCOC(=O)C(C)Sc1ccc2nnc(-c3ccc(OCC)cc3)n2n1 (configuration not stated)	nt	2%	6%	0%	10µM*	-89%
COc1ccc(/C=C(/NC(=O)c2ccc(OC)cc2)C(=O)NCCc2c[nH]c3ccccc23)cc1	-5	4%	-7%	4%	17%	4%
O=C(Nc1c(-c2ccccc2)nc2ccccn12)c1cccc(F)c1	-23	nt	0%	3%	-7%	-30%
SMILES	IL1B secr inh	TDP1 inh	TGFb inhibitor	HepG2 tox	TDP1 cell CPT	DT40 TDP1 no CPT
O=C(N/N=C/c1ccc(O)cc1)c1cc(-c2ccccc2)nc2ccccc12	26	nt	1%	-19%	?	?
Cc1cc(Oc2ccccc2)nc(-c2ccccc2O)n1	8	-6%	18%	-3%	-12%	-19%
CCc1nc2ccccc2[nH]1	-10	6%	-20%	-17%	-9%	-2%
Cc1c(CCC(C)C)c(=O)n2c([nH]c3ccccc32)c1C#N	19	-2%	-16%	-3%	?	5.8µM*
COc1ccc(OC)c(C2=NS(=O)(=O)N(C)C(C(=O)NCc3cccs3)=C2)c1	11	3%	4%	-21%	?	?
CC(=O)Nc1ccc(S(=O)(=O)NCCSCc2cccc(Cl)c2)cc1	-16	-1%	-27%	-6%	?	?
COCCCNC(=O)Cc1c(C)c2c(cc(C)c3c(C(C)(C)C)coc32)oc1=O	-3	nt	?	-46%	1.3µM*	1.3µM*
CCCCNS(=O)(=O)c1ccc(S(=O)(=O)NCc2ccncc2)cc1	?	3%	-10%	-11%	4.1µM*	7.3µM*
COc1ccc(S(=O)(=O)N2CCC(C(=O)N3CCC(C(N)=O)CC3)CC2)cc1Cl	35	-1%	-1%	0%	6%	-8%
CCn1c(C)cc(/C=C2/SC(=O)N(C(C)C(=O)OC)C2=O)c1C (configuration not stated)	-5	nt	5%	-42%	?	21µM*
C=C(C)C(O)/C=C/c1ccc(C(F)(F)F)cc1 (configuration not stated)	nt	6%	nt	nt	nt	nt
Cc1cccc(NC(=S)N/N=C/c2ccc([N+](=O)[O-])s2)c1	0	10%	7.1µM*	6.3µM*	13µM*	7.9µM*
OC[C@@H](O)CN1CCN(c2ccccc2)CC1	nt	9%[21 µM]	nt	nt	nt	nt
CCn1c(SCC(=O)Nc2nc(-c3ccc(C)cc3)cs2)nnc1-c1ccccc1O	-51*	8%	?	4%	?	?
